Screens (PubChem BioAssay)
Pf growth 96h – P. falciparum growth inhibition at 96 hour, primary screen for plastid delayed-death inhibitors | P. falciparum luciferase reporter growth, 96 h | Potency, µM (top dose mostly 28.7 µM), without a hit: top-dose activity change, negative = inhibition, actives largely listed as inhibitors | 320,000 compounds, 6.9% hits; further: potency means the concentration at half of the fitted maximal effect; on the % scale 0 is the no-effect control and ±100 the full control effect
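Compounds incubated with erythrocytes infected by luciferase-expressing P. falciparum (2% hematocrit, 0.05% parasitemia final) for 96 hours, 37 C in 5% CO2. Growth inhibition scored as decreased luciferase luminescence.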
Pf growth 48h – inhibits P. falciparum growth in the first generation, 48 h; P. falciparum luciferase growth in erythrocytes, 48 h; Potency, µM (doses to about 28.7 µM), for inactives: at the top dose activity change, negative = inhibition, hits mostly inhibitors; 310,000 compounds, 5.9% hits; further: potency means the concentration at half of the fitted maximal effect; on the % scale 0 is the no-effect control and ±100 the full control effect
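Cell-based growth assay: transgenic P. falciparum expressing firefly luciferase, cultured in red cells within RPMI 1640 containing 0.5% w/v Albumax, 24 mM bicarbonate and gentamycin. A drop in luciferase activity indicates inhibition.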
CHX counter – counter-screen for Shiga toxin inhibitors: cycloheximide protein synthesis inhibition | cell reporter, cycloheximide protein synthesis inhibition counterscreen | max response, % | AID 2314 | 300,000 compounds, 12% hits; in the data active means max response mostly above about 13%, no sharp cut-off; inactive means mostly below about 14%; further: read at 38.3 µM for the half of the compounds with a filed dose; 0% is about no effect
Shiga inhibitor – inhibitors of Shiga toxin in Vero cells. inhibition, % at 38.7 µM. AID 2315. 290,000 compounds, 9.2% hits. Vero cells, Shiga toxin protein synthesis inhibition reporter; in the data active means inhibition mostly above about 28%, no sharp cut-off; inactive means mostly below about 43%; further: 0% is about no effect
LmPK inhibitor – LmPK (Leishmania mexicana) enzyme inhibition. Q27686. purified LmPK, Kinase-Glo ATP luminescence, 1 h. Potency, µM (doses to about 57.5 µM), inactives show top-dose activity change, negative = inhibition, most hits filed as inhibitors. 290,000 compounds, 0.37% hits. AID 1721; further: potency means the concentration at half of the fitted maximal effect; on the % scale 0 is the no-effect control and ±100 the full control effect
Target sequence (Q27686 whole entry, looked up): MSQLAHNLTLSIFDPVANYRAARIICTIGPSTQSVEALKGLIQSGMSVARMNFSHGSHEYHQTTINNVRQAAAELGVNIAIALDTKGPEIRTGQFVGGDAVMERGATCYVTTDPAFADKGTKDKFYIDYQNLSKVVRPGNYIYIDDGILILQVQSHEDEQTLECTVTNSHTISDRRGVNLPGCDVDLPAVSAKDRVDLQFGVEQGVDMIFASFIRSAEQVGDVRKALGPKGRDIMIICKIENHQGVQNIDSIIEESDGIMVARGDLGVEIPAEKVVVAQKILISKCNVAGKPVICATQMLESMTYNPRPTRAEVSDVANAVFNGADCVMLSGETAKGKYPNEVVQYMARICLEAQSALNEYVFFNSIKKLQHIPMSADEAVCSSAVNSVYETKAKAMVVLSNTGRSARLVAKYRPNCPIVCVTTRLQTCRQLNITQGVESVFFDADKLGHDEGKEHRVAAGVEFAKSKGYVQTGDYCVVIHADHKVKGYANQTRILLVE
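Purified LmPK (0.1 nM) converted ADP (0.1 mM) to ATP with PEP (0.5 mM) in imidazole buffer pH 7.2 with KCl and MgCl2, 1 h at room temperature. ATP was read by Kinase-Glo luminescence; data normalized to uninhibited and no-enzyme controls.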
Starred values were filed as active, the others as inactive; ? = inconclusive; / = no result given; ! = repeats disagree; [ ] = dose if it differs, or a comment. Sampled rows, rich in hits. Any-hit rate of the full collection: about 22%. Unless noted, the call rests on the fitted dose curve; in most records, active means well fitted inhibition curve with a large enough effect; inconclusive means small, poorly fitted or top-dose-only effect, or another doubt; inactive means no such curve, though single readings can be large or run the other way.

SMILES | Pf growth 96h | Pf growth 48h | CHX counter | Shiga inhibitor | LmPK inhibitor
Cc1ccc(C(=O)Nc2cccnc2Cl)cc1Cl | 3.4% | 144.1% | 34.8* | / | -1.6%
CCOc1ccc(S(=O)(=O)N2CCCC(C(=O)NCC3CCCO3)C2)cc1 (centres undefined) | -29.7% | ? | -2.9 | -6.9 | -6.1%
Cc1cc(C)c(NC(=O)C2CCCN2C)c(C)c1 (centres undefined) | 8.28µM* | 38.7% | -4.9 | -20.9 | -6.9%
O=C(Nc1cccc2ccccc12)N1CC=C(c2ccccc2)CC1 | 0.104µM* | / | -4.1 | 34.5 | -1.5%
CC(=O)c1cccc(NC(=O)C(=O)c2cn(CC(=O)N3CCCCC3)c3ccccc23)c1 | 16.7% | 0.0% | 7.6 | 16.9 | 2.5%
O=C(CSc1nc2ccccc2s1)N/N=C/c1ccco1 | 12.9% | 38.7% | 14.2* | 29.3 | 0.0%
O=C(NCCNC(=O)c1cc(Cl)ccc1Cl)c1ccccn1 | 4.9% | -1.3% | -2.9 | -4.6 | -2.5%
Cc1ccccc1NC(=O)CCCN1C(=O)C2CC=CCC2C1=O (centres undefined) | 31.4% | 2.3% | -3.7 | -4.4 | -8.1%
Cc1ccc(S(=O)(=O)N2CCC(=O)N(C(COCc3cccc(Cl)c3)Cc3ccccc3)CC2)cc1 (centres undefined) | 10.4µM* | 8.28µM* | -1.2 | 8.6 | 3.5%
CCCCc1nnc(NC(=O)C(C)Sc2nc(O)c(Cc3ccccc3)c(=O)[nH]2)s1 (centres undefined) | 0.1% | -1.2% | 2.2 | -19.0 | 1.5%
OC1CCN(Cc2cn(Cc3ccccc3)nc2-c2cc3ccccc3o2)CC1 | -23.9% | 13.1µM* | -2.9 | 9.2 | 0.6%
Cc1ccsc1C(=O)N1CC=C(c2ccccc2)CC1 | -23.9% | ? | / | / | /
CCN(CC)S(=O)(=O)c1cc(NC(=O)c2n[nH]c(=O)c3ccccc23)ccc1C | ? | -7.5% | 21.1* | 37.1 | 2.8%
CCOc1ccc(/C=N/NC(=O)c2cc3c(OC)cc(OC)cc3[nH]2)cc1OC | 0.928µM* | 1.65µM* | -0.5 | 1.4 | -1.5%
CCN(C(=O)COC(=O)c1ccc(N2C(=O)c3ccccc3C2=O)cc1)C1CCS(=O)(=O)C1 (centres undefined) | 8.1% | 12.5% | -1.0 | -8.3 | -3.9%
COc1ccc(NC(=O)CSc2ccc(-c3sc(C)nc3C)nn2)cc1OC | 13.1µM* | ? | 18.6 | -8.6 | -2.4%
Cc1cccc(NC(=O)c2cc[n+]([O-])cc2)c1C | 14.5% | 11.5% | -7.7 | -7.7 | -0.3%
COc1ccccc1CNC(=O)C(NC(=O)c1ccccc1C)C(C)C (centres undefined) | 5.8% | -17.3% | -2.2 | 0.5 | 0.1%
CCCCCCOc1ccc(OCC(O)CN2C(=O)NC(C)(C)C2=O)cc1 (centres undefined) | -18.8%[5.75 µM] | 69.4% | 42.7* | 174.6* | 8.1%
COc1ccccc1NC(=O)COC(=O)C1CC2C=CC1C2 (centres undefined) | 61.0% | 35.7% | 15.4* | 25.2 | 13.2%
COC(=O)c1sc(SC)c(S(=O)(=O)C(C)C)c1N | -17.6% | ? | -0.4 | -3.5 | 1.2%
CN1CCN(Cc2cc(=O)n3ccsc3n2)CC1 | ? | -4.6% | 0.7 | -20.9 | -0.3%
CN(C)c1ccc(/C=C/c2cccc[n+]2[O-])cc1 | 248.9% | 147.9% | 32.9* | 58.9* | -1.7%
CC1(C)C=C(c2ccc(O)cc2)CC(C)(C)N1 | 13.1µM* | 4.0% | -0.8 | -4.8 | -3.4%
O=C(Nc1ccccc1N1CCOCC1)c1ccc(Br)o1 | ? | 6.3% | 10.4 | -17.2 | 3.3%
SMILES | Pf growth 96h | Pf growth 48h | CHX counter | Shiga inhibitor | LmPK inhibitor
CC[C@H](C)[C@H](N)C(=O)N[C@@H](CC(N)=O)C(=O)N1CCC[C@H]1C(=O)N[C@H](C(=O)N[C@@H](Cc1ccc(O)cc1)C(=O)N[C@@H](CCCN=C(N)N)C(=O)N[C@@H](CC(C)C)C(=O)N[C@@H](CCCN=C(N)N)C(=O)N[C@@H](Cc1ccc(O)cc1)C(N)=O)[C@@H](C)CC | / | / | -5.3 | -3.6 | /
Cc1ccc(C(=O)CCC(=O)OCC(=O)N(CC(C)C)c2c(N)n(Cc3ccccc3)c(=O)[nH]c2=O)cc1 | 19.3% | 6.4% | / | / | /
CSCC[C@H](NC(=O)CCNC(C)=O)c1nc2ccccc2[nH]1 | / | 7.1% | 1.7 | -6.2 | 9.7%
CN(/N=C/c1cccnc1)c1cnn(-c2ccc(F)c(Cl)c2)c(=O)c1Cl | / | 0.0% | 20.3* | 82.2 | 3.6%
CCCCNCC#CCOc1cc(C)ccc1C(C)C | 122.3% | ? | -8.1 | -16.0 | -2.3%
Cc1c(C)c2ccc(OC(C)C(=O)NCc3ccccn3)cc2oc1=O (centres undefined) | 2.2% | 36.9% | -2.2 | 7.7 | -0.9%
CCSc1ccc2cc(OC)ccc2[n+]1CC | ? | 0.738µM* | 8.0 | 24.6 | 2.1%
O=C(NC(=O)c1c(F)cccc1F)Nc1cc(Cl)c(F)c(Cl)c1F | -27.8% | ? | -6.8 | -5.3 | 5.6%
C/C(=N\NC(=O)c1ccccc1N)c1ccc(NC(=O)Cc2ccccc2)cc1 | -17.9% | 9.28µM* | 36.3* | 65.4* | 7.4%
CC(C)N1C/C(=C/c2ccsc2)C(=O)/C(=C/c2ccsc2)C1 | ? | ? | 15.5* | -7.2 | 3.7%
COC(=O)c1ccccc1NC(=O)c1cccc(NC(=O)c2ccc(Br)o2)c1C | 2.6% | ? | -1.7 | 10.2 | -5.2%
CCCC(=O)NC(c1ccc(OC)c(OC)c1)c1c(O)ccc2ccccc12 (centres undefined) | ? | ? | -7.7 | -10.6 | 0.8%
CSc1ccc(CN(C)C(=O)CCNS(=O)(=O)c2ccc(C)c(C)c2)cc1 | ? | 3.7µM* | / | / | /
Cc1ccccc1-c1nc(Cc2ccccc2)no1 | ? | 127.6% | 51.0* | 68.7* | -8.6%
CCN(CC)c1ccc2cc(S(=O)(=O)c3ccc(Cl)cc3)c(=O)oc2c1 | 13.1µM* | ? | -2.9 | -10.6 | -0.2%
CN(C)S(=O)(=O)c1cccc(NC(=O)c2ccc(-n3cncn3)c([N+](=O)[O-])c2)c1 | ? | -12.9% | / | / | /
CCn1nc(C)cc1C(=O)N1CCCC(N2CCN(Cc3ccc4c(c3)OCO4)CC2)C1 (centres undefined) | 12.3% | 4.8% | -3.2 | -1.3 | 7.5%
COC(=O)C1=C(c2ccc(F)cc2F)C[C@@H]2CC[C@H]1N2C(=O)NC(C)C | 39.4% | 0.7% | / | / | /
COCCNC(=S)N(CCc1c(C)[nH]c2ccccc12)Cc1ccco1 | 3.9% | -8.0% | -1.3 | -7.3 | 0.8%
Cc1ccc(C(=O)N2CC=C(c3ccccc3)CC2)s1 | 1.4% | 10.4µM* | / | / | /
COc1ccc(C(=O)NCC(C)(C)N2CCOCC2)cc1S(=O)(=O)N1CCCC1 | -16.8% | -1.9% | / | / | /
